Compound activity as filed in PubChem.
G9a inh – blocks human histone lysine methyltransferase G9a; Q96KQ7; G9a H3K9 monomethylation, AlphaScreen, 2 h; Potency, µM (highest dose often 102 µM), most hits filed as inhibitors; 350,000 tested, 8.8% active; AID 504332; note: nearly all actives have a fitted effect of over 75% in size
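Signal arises when biotinylated H3K9 peptide, once monomethylated, bridges streptavidin donor and antibody-captured acceptor beads. Enzyme at 20 nM was preincubated 15 min with test compounds; peptide 500 nM and SAM 20 uM then reacted for 2 h.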
HP1b chromo inh – blocks HP1-beta chromodomain binding to methylated histone tails | Potency, µM (highest dose often 114 µM), most hits filed as inhibitors | P83916 | 390,000 tested, 0.56% active | AlphaScreen HP1-beta / biotin-H3K9me3 peptide binding; note: nearly all actives have a fitted effect of over 70% in size
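AlphaScreen: HP1-beta (50 nM) preformed 30 min with biotin-H3(1-18)K9me3 peptide (50 nM) in PBS pH 7.4, 0.01% Tween-20. Compound added for 30 min at RT, then streptavidin donor/nickel chelate acceptor beads (10 ug/mL) for 30 min.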
L3MBTL1 inh – blocks human L3MBTL1; Q9Y468; AlphaScreen L3MBTL1–H3K9me1 peptide binding; Potency, µM (highest dose often 57.1 µM), actives largely listed as inhibitors; 230,000 tested, 0.66% active; note: nearly all actives have a fitted effect of over 60% in size
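AlphaScreen proximity signal between nickel-chelate acceptor and streptavidin donor beads (final 10 ug/mL) reports binding of 50 nM L3MBTL1 to 75 nM biotin-H3 K9me1 peptide; complex incubated with compounds 30 min at room temperature; cefsulodin titration as control.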
JMJD2A Tudor – inhibitors of human JMJD2A Tudor domain; O75164; AlphaScreen JMJD2A-Tudor / H3K4me3 peptide binding; Potency, µM (titrated, usually from 114 µM), most hits filed as inhibitors; 390,000 tested, 4.4% active; note: nearly all actives have a fitted effect of over 50% in size
BAZ2B block – BAZ2B (human) inhibition. Q9UIF8. AlphaScreen BAZ2B-H3K14Ac peptide displacement. Potency, µM (doses to about 114 µM), most hits filed as inhibitors. 360,000 tested, 4.4% active. AID 504333; note: nearly all actives have a fitted effect of over 60% in size
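AlphaScreen displacement of biotin-H3(5-23)K14Ac peptide (50 nM final) from BAZ2B (50 nM final) in PBS pH 7.4, 0.01% Tween-20; complex preformed 30 min RT, then compounds (top 110 uM) 30 min RT, beads 20 min dark.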
A number is an active result; 0 = inactive; ? = inconclusive; - = no result given; ! = not confirmed by another sample; [ ] = dose if it differs, or a comment. Hits are enriched below; roughly 11% of the tested compounds scored in any of these assays. Calls come from the whole dose curve; as a rule, active = well fitted inhibition curve with a large enough effect; inconclusive = small, poorly fitted or top-dose-only effect; inactive = no such curve, though single readings can be large or run the other way.

SMILES	G9a inh	HP1b chromo inh	L3MBTL1 inh	JMJD2A Tudor	BAZ2B block
COc1ccccc1NC(=O)C1CCN(C(=O)NCc2ccccc2)CC1	0	0	-	0	0
COc1ccc(NC(=S)N/N=C/c2cccn2Cc2ccc(F)cc2Cl)cc1	22.4µM	?	-	28.2µM	17.8µM
Cc1cccc2c1-c1sc(C(=O)Nc3ccccc3N3CCN(C)CC3)cc1CO2	-	0	-	?	45µM
CCCCNc1nc(Oc2ccc(=O)n(-c3ccccc3)n2)nc(N(C)C)n1	0	0	-	0	0
CC1C(=O)N2CCCc3cc(S(=O)(=O)Nc4ccccc4C(N)=O)cc1c32 (stereo unspecified)	45µM	0	0	0	0
CC1=C(C(=O)OC(C)C)C(c2ccco2)NC(=O)N1 (stereo unspecified)	0	0	?	?	?
COc1ccc(C2Nc3ccc(Cl)cc3C(=O)N2Cc2ccccc2)cc1COc1ccc(NC(C)=O)cc1 (stereo unspecified)	-	-	-	56µM	-
COc1ccccc1NC(=O)C1=C(C)Nc2c(C(=O)Nc3ccc(F)cc3)cnn2C1c1ccc(Cl)cc1 (stereo unspecified)	?	0	-	0	0
Cn1c(N)c(C(=O)NCc2ccccc2)sc1=S	?	?	0	89µM	?
O=C1NC(c2ccc(Cl)cc2)=COc2ccccc21	0	0	0	0	0
CC(C)c1ccc2oc(-c3cc(NC(=O)c4cccnc4)ccc3Cl)nc2c1	?	0	-	0	0
Cc1oc(S(=O)(=O)N2CCCCC2)cc1NC(=O)Nc1ccc(Cl)cc1	0	0	0	0	0
COc1ccc(N=NC2C(=O)N(c3ccccc3)N=C2C)cc1 (stereo unspecified)	?	7.08µM	-	7.94µM	1.58µM
Cc1nnc(SCC2=C(C(=O)O)N3C(=O)C(NC(=O)Cc4ccccc4)C3SC2)s1 (stereo unspecified)	?	0	0	0	?
CC(/C=N/NC(=O)c1cc(-c2ccncc2)nc2ccccc12)=C\c1ccco1	?	?	0	?	0
COc1cc(C(C)=O)ccc1OCC(O)CN1CCN(c2ccccn2)CC1 (stereo unspecified)	0	0	0	0	0
CCN1/C(=C/c2cc[n+](CCCS(=O)(=O)[O-])c3ccccc23)Sc2ccccc21	25.1µM	0	0	0	?
C=CCc1cccc(/C=N/NC(=O)CCCNc2ccc(C)cc2)c1O	0	?	0	?	31.6µM
CC(=O)Nc1nc(N)n(-c2ccccc2)n1	0	0	-	0	?
Cc1oc2c(c1C(=O)Nc1ccc(Cl)cc1F)C1=NCCN1C=N2	0	0	-	0	0
C/C(=N/NC(=O)c1ccncc1)c1cc2ccc(O)cc2oc1=O	0	0	0	0	79.4µM
COc1cccc2cc(C(=O)C3=C(O)C(=O)N(Cc4ccco4)C3c3cccnc3)oc12 (stereo unspecified)	?	0	-	79µM	0
CCS(=O)(=O)NCC(c1ccco1)N1CCN(c2ccc(OC)cc2)CC1 (stereo unspecified)	0	0	-	0	0
COc1ccc(NCc2cc3cc4c(cc3n(CC(=O)Nc3ccc(F)cc3)c2=O)OCCO4)cc1	?	0	-	0	0
Cc1ccc2[nH]c(=O)c(CN(Cc3ccc4c(c3)OCO4)Cc3nnnn3Cc3ccco3)cc2c1	?	0	0	0	0
SMILES	G9a inh	HP1b chromo inh	L3MBTL1 inh	JMJD2A Tudor	BAZ2B block
Cc1ccccc1-n1ncc2c([N+](=O)[O-])cc([N+](=O)[O-])cc21	?	40µM	?	56µM	32µM
Cc1ccc2nc(-c3ccc(NC(=S)NC4CC(C)(C)NC(C)(C)C4)cc3)sc2c1	50µM	0	0	0	0
CCc1ccccc1S(=O)(=O)Cc1ccc(C(=O)NCCc2ccc(C)cc2)o1	0	0	-	20µM	0
O=C(Nc1ccc(S(=O)(=O)N2CCOCC2)cc1)c1c(F)cccc1F	35µM	0	-	0	0
CC(C)(C)OC(=O)CC(=O)NNC(=O)c1nc2ccccc2[nH]1	-	-	-	0	-
Cc1ccc(Nc2cc(C(=O)NC3CCCC3)c3ccccc3n2)cc1C	0	0	-	0	0
CCc1cc2c(SCc3nc4sc(C(C)=O)c(C)c4c(=O)[nH]3)ncnc2s1	20µM	0	0	?	0
SC(COCc1ccccc1)CN1CCN(Cc2ccc3c(c2)OCO3)CC1 (stereo unspecified)	22.4µM	0	0	?	?
CCOC(=O)c1sc(N2C(=O)C(O)=C(C(=O)c3ccc(C)o3)C2c2cccc([N+](=O)[O-])c2)nc1C (stereo unspecified)	45µM	0	-	?	?
Nc1ccc(C(CC(=O)O)n2cccc2)cc1 (stereo unspecified)	?	?	-	?	79.4µM
Cc1ccnc(NC(c2ccncc2)c2c(C)[nH]c3ccccc23)c1 (stereo unspecified)	10µM	0	0	0	?
CC(C)(C)OC(=O)NCC1CCN(S(=O)(=O)Cc2ccccc2)CC1	0	0	-	0	0
O=C(O)C1Cc2ccccc2CN1S(=O)(=O)c1ccccc1 (stereo unspecified)	?	0	-	0	?
CC1CCC2(CC1)NC(=O)N(CC(=O)Nc1cccc(S(=O)(=O)N3CCCC3)c1)C2=O (stereo unspecified)	0[12.7 µM]	0	0	0	0
c1ccc(CCSc2nccn2-c2ccccc2)cc1	45µM	?	?	?	40µM
Cc1nnc(SCC2=C(C(=O)O)N3C(=O)C(NC(=O)C(C)n4nc(C(F)(F)F)cc4C)C3SC2)s1 (stereo unspecified)	?	0	-	63.1µM	50.1µM
O=C(C1CCN(Cc2cc(Cl)ccc2O)CC1)N1CCN(Cc2ccccc2)CC1	?	?	0	3.55µM	?
CC(=O)Nc1ccc(OCc2cccc(C3Nc4ccccc4C(=O)N3Cc3ccco3)c2)cc1 (stereo unspecified)	-	-	-	89µM	-
O=C(NCCCn1ccnc1)c1cccc(S(=O)(=O)Nc2ccc(Br)cc2)c1	11µM	0	?	0	0
COc1ccc(OC)c(NC(=O)c2ccc3c(SCC(=O)O)c4c(nc3c2)CCCC4)c1	0	0	-	0	0
CCCn1c(SCc2nc(-c3ccccc3C)no2)nnc1-c1ccc(Cl)cc1	0	0	-	0	0
CS(=O)(=O)c1ccc2nc(NC(=O)C3CC3)sc2c1	-	0	-	0	-
Cc1nc(N2CCCCC2)c2ccsc2n1	20µM	?	-	0.79µM	5µM
COc1ccc(N2CCN(C(CNS(=O)(=O)c3ccccc3)c3ccccc3)CC2)cc1 (stereo unspecified)	14µM	?	-	16µM	25µM
COc1cc2nc(/C=C/c3ccc(N(C)C)cc3)sc2cc1SC	?	?	?	25.1µM	22.4µM
O=C(OCC(=O)N1CCOCC1)c1cc(F)c(F)cc1Cl	0	0	-	0	0
O=C(NCc1nnc(SCC(=O)N2CCCC2)o1)c1c(F)cccc1F	0	0	-	0	0
COCCn1c(C)cc(/C=C(\C#N)C(=O)OCC(=O)Nc2ccc(S(N)(=O)=O)cc2)c1C	40µM	0	0	0	0
Cc1cccn2c(=O)c3cc(C(=O)NCCN4CCOCC4)c(=N)n(CCCN4CCOCC4)c3nc12	50µM	?	-	0	0
